This passage reports Potency results from PubChem BioAssay (Tox21).

Several values for one entry are separate records, joined by “and”; a condition that tells them apart may be missing. Equal entries are not always repeated. Inconclusive results are not listed. More than one record can exist for a structure, and the calls need not agree. Activity calls are given as the source filed them. Calls come from the whole dose curve; as a rule, active = well fitted curve in the direction sought with a large enough effect in the repeat runs; inconclusive = weak or mixed curves; inactive = no such curve, though single readings can be large; an effect the other way counts as inactive or inconclusive.

A short description of assay [1]: Caspase-3/7 induction in CHO-K1 cells by small molecules, qHTS cell viability counter screen (AID 1346979). Note: nearly all actives have a fitted effect of over 35% in size. Note: potency is the fitted concentration of half-maximal effect. In a few lines: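 Seeding: 1,500 CHO-K1 cells/well. Rest: 5hr, 37C. Treatment: compounds in DMSO, 16hr. Read: CellTiter-Fluor, 1hr, fluorescence.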
For orientation: Quantitative high-throughput screening tests each substance at several concentrations.

A short description of assay [2]: Caspase-3/7 induction in HepG2 cells by small molecules, qHTS cell viability counter screen (AID 1346981). Note: nearly all actives have a fitted effect of over 30% in size. Note: potency is the fitted concentration of half-maximal effect. In a few lines:
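Viability determined by CellTiter-Fluor fluorescence in HepG2 wells also used for the luminescent Caspase-Glo 3/7 read. Compounds were present for 16 hr at 37 C, 5% CO2 before reagent addition.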

Assay [3] addresses Nuclear receptor subfamily 1 group I member 2 (Homo sapiens) (UniProt O75469). Briefly: Human pregnane X receptor (PXR) small molecule agonists, qHTS assay (AID 1346982). Note: nearly all actives have a fitted effect of over 35% in size. Note: potency is the fitted concentration of half-maximal effect. In a few lines:
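Compound-induced hPXR transactivation of a CYP3A4 luciferase reporter was scored in HepG2 PXR-Luc cells over 24 hr at 37 C, 5% CO2, by luminescence.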

Assay [4] has as its target Cytochrome P450 2D6 (Homo sapiens) (UniProt P10635). Put plainly: Cytochrome P450 Family 2 Subfamily D Member 6 (CYP2D6) small molecule antagonists: luciferase reporter qHTS assay (AID 1671196). Note: nearly all actives have a fitted effect of over 50% in size. Note: potency is the fitted concentration of half-maximal effect. In a few lines:
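Each well received CYP2D6 with its proluciferin substrate and chemical, sat 10 min, then got NADPH regeneration solution for 1 h at room temperature. Luminescence in RLU served as the activity measure.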
Background: Reporter assays use an easily measured gene product as a stand-in for the process of interest.

In assay [5] the target is Cytochrome P450 2C9 (Homo sapiens) (UniProt P11712). Put plainly: Cytochrome P450 Family 2 Subfamily C Member 9 (CYP2C9) small molecule antagonists: luciferase reporter qHTS assay (AID 1671198). Note: nearly all actives have a fitted effect of over 50% in size. Note: potency is the fitted concentration of half-maximal effect. The procedure, abridged: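 CYP2C9 activity was measured with a P450-Glo proluciferin substrate. Enzyme–substrate mix was held with compound for 10 min at room temperature, then NADPH regeneration solution was added for 1 h at 37C. Luciferin product was read as luminescence.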

The target in assay [6] is Cytochrome P450 1A2 (Homo sapiens) (UniProt P05177). Briefly: Cytochrome P450 Family 1 Subfamily A Member 2 (CYP1A2) small molecule antagonists: luciferase reporter qHTS assay (AID 1671199). Note: nearly all actives have a fitted effect of over 50% in size. Note: potency is the fitted concentration of half-maximal effect. In a few lines:
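Enzymatic CYP1A2 assay, human, luminescent: 10 min compound–enzyme–substrate preincubation, 1 h NADPH-dependent turnover, 20 min detection step, room temperature throughout. Reduced light indicates lower CYP1A2 activity.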

Assay [7] addresses Voltage-gated inwardly rectifying potassium channel KCNH2 (Homo sapiens) (UniProt Q12809). Briefly: Human Ether-a-go-go-Related Gene (hERG) channel small molecule antagonists: fluorescence cell-based qHTS assay (AID 1671200). Note: nearly all actives have a fitted effect of over 50% in size. Note: potency is the fitted concentration of half-maximal effect. In a few lines: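 First, 1000 cells per well are seeded and cultured overnight at 37 C. Next, FluxOR II dye is loaded for 1 h at room temperature, protected from light. After 10 more minutes, stimulus is added and fluorescence is read.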

The target of assay [8] is Cytochrome P450 3A4 (Homo sapiens) (UniProt P08684). Briefly: Cytochrome P450 Family 3 Subfamily A Member 4 (CYP3A4) small molecule antagonists: luciferase reporter qHTS assay (AID 1671201). Note: nearly all actives have a fitted effect of over 50% in size. Note: potency is the fitted concentration of half-maximal effect. In a few lines:
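Enzyme and proluciferin substrate are mixed with test chemicals for 10 min, then NADPH regeneration system drives turnover for 1 h at room temperature. A detection reagent halts the reaction; luminescence after 20 min gives relative activity.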

Assay [9] concerns the target Cytochrome P450 2C19 (Homo sapiens) (UniProt P33261). Put plainly: Cytochrome P450 Family 2 Subfamily C Member 19 (CYP2C19) small molecule antagonists: luciferase reporter qHTS assay (AID 1671197). Note: nearly all actives have a fitted effect of over 65% in size. Note: potency is the fitted concentration of half-maximal effect. In a few lines:
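Compounds were tested on CYP2C19 activity via proluciferin conversion to luciferin. The 37C, 1 h reaction followed NADPH addition; detection reagent stopped it.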

Assay [10] is described as follows: Caspase-3/7 induction in CHO-K1 cells by small molecules, qHTS assay (AID 1346980). Note: nearly all actives have a fitted effect of over 15% in size. The procedure, abridged:
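Wild-type cells were seeded at 1,500 per well and settled 5 hr at 37 C, 5% CO2, then exposed to DMSO-dissolved compounds for 17 hr. Caspase-Glo 3/7 reagent was added, and luminescence was read after 30min at room temperature.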

Assay [11] addresses Nuclear receptor subfamily 1 group I member 2 (Homo sapiens) (UniProt O75469). Put plainly: CYP3A4 induction through human pregnane X receptor (PXR) by small molecules, qHTS assay (AID 1346984). Note: nearly all actives have a fitted effect of over 40% in size. The procedure, abridged:
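Readings come from a luciferase reporter: DPX-2 cells, which are HepG2 cotransfected with PXR and a CYP3A4-promoter construct, were exposed to test compounds for 24 h at 37C before One-Glo detection.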

Assay [12] has the same target. Briefly: Human pregnane X receptor (PXR) activation by small molecules, qHTS assay (AID 1346985). Note: nearly all actives have a fitted effect of over 40% in size. The procedure, abridged: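 DPX-2 cells (HepG2 co-transfected with a PXR response element and a CYP3A4-promoter luciferase construct) were seeded at 2,000 per well, rested 5 hr at 37C, then exposed to DMSO-dissolved compounds for 24 hr. Activation was read as luciferase luminescence.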

Sequence of Voltage-gated inwardly rectifying potassium channel KCNH2 (Homo sapiens) (Q12809 whole entry, looked up): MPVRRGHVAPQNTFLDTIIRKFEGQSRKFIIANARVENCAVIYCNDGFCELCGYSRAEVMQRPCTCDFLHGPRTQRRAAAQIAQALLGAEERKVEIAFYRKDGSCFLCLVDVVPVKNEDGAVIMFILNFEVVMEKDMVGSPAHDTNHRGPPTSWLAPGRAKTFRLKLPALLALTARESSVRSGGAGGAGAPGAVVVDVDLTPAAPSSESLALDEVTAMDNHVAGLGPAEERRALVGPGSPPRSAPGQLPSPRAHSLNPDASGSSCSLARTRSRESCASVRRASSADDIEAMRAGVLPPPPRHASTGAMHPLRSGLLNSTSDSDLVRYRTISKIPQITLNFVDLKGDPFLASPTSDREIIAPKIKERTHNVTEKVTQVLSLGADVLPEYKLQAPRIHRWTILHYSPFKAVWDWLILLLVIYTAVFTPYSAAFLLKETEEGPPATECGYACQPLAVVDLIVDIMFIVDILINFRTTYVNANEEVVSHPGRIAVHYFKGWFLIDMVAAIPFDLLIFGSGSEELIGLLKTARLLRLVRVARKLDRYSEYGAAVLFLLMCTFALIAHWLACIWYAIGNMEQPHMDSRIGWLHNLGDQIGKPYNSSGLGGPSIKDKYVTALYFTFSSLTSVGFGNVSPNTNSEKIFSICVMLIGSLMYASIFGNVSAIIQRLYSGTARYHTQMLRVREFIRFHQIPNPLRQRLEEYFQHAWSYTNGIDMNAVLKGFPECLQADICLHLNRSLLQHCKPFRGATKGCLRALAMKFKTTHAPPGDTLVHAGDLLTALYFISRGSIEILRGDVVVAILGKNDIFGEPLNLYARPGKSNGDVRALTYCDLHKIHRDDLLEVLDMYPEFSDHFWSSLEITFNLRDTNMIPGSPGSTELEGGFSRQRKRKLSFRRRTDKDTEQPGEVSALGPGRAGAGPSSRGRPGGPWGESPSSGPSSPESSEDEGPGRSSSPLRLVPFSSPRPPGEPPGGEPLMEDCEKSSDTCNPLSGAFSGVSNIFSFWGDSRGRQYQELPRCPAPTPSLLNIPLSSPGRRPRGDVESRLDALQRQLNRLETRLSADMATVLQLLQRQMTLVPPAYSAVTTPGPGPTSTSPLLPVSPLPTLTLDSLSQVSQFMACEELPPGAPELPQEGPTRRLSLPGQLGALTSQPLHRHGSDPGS
Sequence of Cytochrome P450 1A2 (Homo sapiens) (P05177 whole entry, looked up): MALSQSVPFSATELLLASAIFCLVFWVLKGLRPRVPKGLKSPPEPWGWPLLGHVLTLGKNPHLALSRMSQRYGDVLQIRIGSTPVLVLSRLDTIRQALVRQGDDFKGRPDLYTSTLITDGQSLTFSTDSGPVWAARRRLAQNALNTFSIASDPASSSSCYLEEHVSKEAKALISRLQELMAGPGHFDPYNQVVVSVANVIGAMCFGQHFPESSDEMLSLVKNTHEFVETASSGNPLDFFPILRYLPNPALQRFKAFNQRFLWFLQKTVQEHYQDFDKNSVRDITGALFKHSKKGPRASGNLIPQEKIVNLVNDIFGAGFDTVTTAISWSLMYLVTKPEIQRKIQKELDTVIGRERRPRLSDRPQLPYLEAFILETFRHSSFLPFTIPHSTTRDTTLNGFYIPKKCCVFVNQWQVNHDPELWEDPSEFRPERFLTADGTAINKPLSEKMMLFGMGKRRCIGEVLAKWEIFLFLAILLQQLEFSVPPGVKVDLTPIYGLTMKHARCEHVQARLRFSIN
Sequence of Cytochrome P450 2C19 (Homo sapiens) (P33261 whole entry, looked up): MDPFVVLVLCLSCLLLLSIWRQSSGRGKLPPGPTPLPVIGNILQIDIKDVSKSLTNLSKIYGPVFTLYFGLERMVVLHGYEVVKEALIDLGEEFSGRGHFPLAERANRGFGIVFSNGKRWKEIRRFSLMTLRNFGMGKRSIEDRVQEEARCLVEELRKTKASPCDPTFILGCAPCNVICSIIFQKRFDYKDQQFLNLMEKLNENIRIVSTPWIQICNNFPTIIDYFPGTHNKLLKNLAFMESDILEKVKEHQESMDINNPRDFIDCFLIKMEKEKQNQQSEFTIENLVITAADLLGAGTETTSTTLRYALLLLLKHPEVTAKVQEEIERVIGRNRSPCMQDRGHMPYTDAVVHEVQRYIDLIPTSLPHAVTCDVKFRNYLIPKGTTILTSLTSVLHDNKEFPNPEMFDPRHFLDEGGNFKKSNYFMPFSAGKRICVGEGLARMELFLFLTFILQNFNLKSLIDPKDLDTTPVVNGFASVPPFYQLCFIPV
Sequence of Cytochrome P450 2D6 (Homo sapiens) (P10635 whole entry, looked up): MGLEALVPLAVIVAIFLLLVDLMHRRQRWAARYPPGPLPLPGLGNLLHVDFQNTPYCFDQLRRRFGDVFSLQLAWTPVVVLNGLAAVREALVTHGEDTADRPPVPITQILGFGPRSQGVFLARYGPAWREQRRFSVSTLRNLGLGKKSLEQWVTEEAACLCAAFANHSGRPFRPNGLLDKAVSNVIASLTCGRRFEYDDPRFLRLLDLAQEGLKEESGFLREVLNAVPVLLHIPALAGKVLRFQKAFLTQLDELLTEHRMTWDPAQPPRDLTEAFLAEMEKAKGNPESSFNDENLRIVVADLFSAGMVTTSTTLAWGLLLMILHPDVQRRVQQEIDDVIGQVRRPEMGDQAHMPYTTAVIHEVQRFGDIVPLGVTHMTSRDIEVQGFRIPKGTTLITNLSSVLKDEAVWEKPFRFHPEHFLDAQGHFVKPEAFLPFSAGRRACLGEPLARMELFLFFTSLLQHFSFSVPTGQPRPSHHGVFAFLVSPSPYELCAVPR
Sequence of Cytochrome P450 2C9 (Homo sapiens) (P11712 whole entry, looked up): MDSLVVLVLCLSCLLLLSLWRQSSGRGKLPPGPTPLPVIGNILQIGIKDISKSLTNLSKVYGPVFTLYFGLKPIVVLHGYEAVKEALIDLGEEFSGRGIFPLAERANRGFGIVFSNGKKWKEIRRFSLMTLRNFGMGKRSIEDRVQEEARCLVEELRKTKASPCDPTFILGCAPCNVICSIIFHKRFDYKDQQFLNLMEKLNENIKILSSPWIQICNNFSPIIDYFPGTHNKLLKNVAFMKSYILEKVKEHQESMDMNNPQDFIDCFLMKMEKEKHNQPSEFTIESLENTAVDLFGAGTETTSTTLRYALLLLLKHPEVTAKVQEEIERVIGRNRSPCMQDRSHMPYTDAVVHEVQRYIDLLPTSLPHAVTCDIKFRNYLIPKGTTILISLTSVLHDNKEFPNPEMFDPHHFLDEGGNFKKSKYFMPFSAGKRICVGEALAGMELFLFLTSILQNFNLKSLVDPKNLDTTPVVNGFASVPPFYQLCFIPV
Sequence of Cytochrome P450 3A4 (Homo sapiens) (P08684 whole entry, looked up): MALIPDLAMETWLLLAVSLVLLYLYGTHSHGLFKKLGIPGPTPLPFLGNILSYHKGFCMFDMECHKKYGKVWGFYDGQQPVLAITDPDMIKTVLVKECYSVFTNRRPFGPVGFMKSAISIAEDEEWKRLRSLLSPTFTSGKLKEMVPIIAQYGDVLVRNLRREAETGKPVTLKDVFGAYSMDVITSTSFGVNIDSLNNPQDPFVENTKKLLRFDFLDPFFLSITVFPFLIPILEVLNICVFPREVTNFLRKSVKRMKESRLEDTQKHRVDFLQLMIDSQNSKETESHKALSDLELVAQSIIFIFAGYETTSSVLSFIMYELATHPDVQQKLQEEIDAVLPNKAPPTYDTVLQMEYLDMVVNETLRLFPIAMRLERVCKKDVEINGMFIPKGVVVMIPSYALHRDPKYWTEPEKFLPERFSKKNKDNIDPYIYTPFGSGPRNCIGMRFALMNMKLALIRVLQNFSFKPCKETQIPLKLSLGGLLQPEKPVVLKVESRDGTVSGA
Sequence of Nuclear receptor subfamily 1 group I member 2 (Homo sapiens) (O75469 whole entry, looked up): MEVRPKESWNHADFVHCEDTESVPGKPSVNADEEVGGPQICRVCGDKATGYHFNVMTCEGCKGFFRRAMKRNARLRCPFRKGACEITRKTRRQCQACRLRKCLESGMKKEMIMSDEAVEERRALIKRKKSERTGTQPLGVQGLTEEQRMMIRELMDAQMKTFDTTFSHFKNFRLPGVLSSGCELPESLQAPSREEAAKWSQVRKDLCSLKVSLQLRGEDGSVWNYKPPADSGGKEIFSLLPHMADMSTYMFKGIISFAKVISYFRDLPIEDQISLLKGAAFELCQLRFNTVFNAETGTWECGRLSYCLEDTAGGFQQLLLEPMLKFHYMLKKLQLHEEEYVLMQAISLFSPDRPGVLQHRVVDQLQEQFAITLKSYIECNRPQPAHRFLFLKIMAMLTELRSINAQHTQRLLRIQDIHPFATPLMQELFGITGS

`CC=O`: the Potency was 4.03 µM (active) in assay [1]; 4.53 µM (active) in assay [3]; 8.34 µM (active) in assay [4]; 37.2 µM (active) in assay [6]; 4.57 µM (active) in [7]. Besides, the Potency entry in assay [2], in assay [5] and in assay [8] was “inactive” each time.

As for `CC1=C(/C=C/C(C)=C/C=C/C(C)=C\C=O)C(C)(C)CCC1`, the Potency in [1] was 57.9 µM (active); in assay [3], 51.6 µM (active); in assay [9], 37.8 µM (active); in assay [5], 59.9 µM (active).

For the compound `O=C(Oc1ccccc1)c1cccc(C(=O)Oc2ccccc2)c1`, the Potency in assay [1] was 51.2 µM (active); in [4], 28.9 µM (active); in assay [9], 2.98 µM (active); in [5], 7.48 µM (active). The Potency entry in assay [10] and in assay [8] was “inactive” in each case.

`CNCC[C@H](Oc1cccc2ccccc12)c1cccs1`: the Potency result in assay [10] is “inactive”.

Take `CC1=C(/C=C/C(C)=C/C=C/C(C)=C/C(=O)Nc2ccc(O)cc2)C(C)(C)CCC1`: the Potency in assay [1] is 44.4 µM (active) and 21.1 µM (active); in [2] it was 55.9 µM (active) and 26.6 µM (active); in [3] it was 19.8 µM (active) and inactive; in assay [4], 13.8 µM (active); in [9], 41 µM (active) and 27.5 µM (active); in assay [5] it was 9.17 µM (active) and 8.71 µM (active). The Potency in [6] was 72.8 µM (active) and inactive. For the same compound, the Potency entry in [11], in assay [12] and in [7] was “inactive” in each case.

On to `CCCOc1sc(C(=O)N2CCC(c3cc(CN)ccc3F)CC2)c(C)c1Br`, for which the Potency in assay [1] was 22.3 µM (active); in assay [4], 18.3 µM (active); in assay [9], 3.66 µM (active); in assay [5], 1.63 µM (active); in assay [6], 73 µM (active); in assay [7], 5.65 µM (active). Also, the Potency in [8] was 10.3 µM (active).

With `CC(C)c1ccc(O)c(C(C)C)c1`, the Potency result in [10], in [2], in assay [3] and in assay [4] was “inactive” throughout. In addition, the Potency is 7.1 µM (active) in assay [9], 35.6 µM (active) in assay [5] and 31.7 µM (active) in assay [6].

In the case of `C=CCCCCCCC=C`, the Potency entry in assay [1], in assay [10] and in [7] was “inactive” each time.

As for `Clc1ccc(C(Cn2ccnc2)OCc2c(Cl)cccc2Cl)c(Cl)c1` (stereo unspecified), the Potency was 21.1 µM (active) in [1] and 7.56 µM (active) in assay [7]. For the same compound, the Potency result in assay [10] is “inactive”.

On to `CCO[Si](CCCSSSSCCC[Si](OCC)(OCC)OCC)(OCC)OCC`, for which the Potency result in assay [10], in assay [2], in [3] and in assay [7] was “inactive” in each case. The Potency in assay [4] was 35.6 µM (active); in assay [9], 5.03 µM (active); in [5] it was 12.6 µM (active); in assay [6], 71.1 µM (active); in assay [8], 2.83 µM (active).

As for `CC(C)(c1cc(Br)c(O)c(Br)c1)c1cc(Br)c(O)c(Br)c1`, the Potency in assay [1] is 60.9 µM (active); in [3], 54.3 µM (active) and 60.9 µM (active) and 57.9 µM (active); in assay [9] it was 22.4 µM (active) and 35.5 µM (active); in assay [5], 31.6 µM (active) and 35.5 µM (active) and 30 µM (active). For the same compound, the Potency result in [2], in [4], in [6] and in [7] was “inactive” each time.

`Cc1cccc(C)c1NC(=O)CN1CCN(CCCC(c2ccc(F)cc2)c2ccc(F)cc2)CC1`: the Potency in assay [1] is 29.8 µM (active); in assay [2], 21.1 µM (active); in assay [4], 2.45 µM (active); in [9], 43.6 µM (active). Also, the Potency result in assay [3], in [11], in assay [12], in assay [6] and in assay [8] was “inactive” throughout.

With `O=Nc1ccc(NO)cc1`, the Potency in assay [1] was 63.6 µM (active). Also, the Potency result in assay [10], in assay [4], in [5], in assay [6] and in [7] was “inactive” in each case.

Take `O=C1NCN(c2ccccc2)C12CCN(CCCC(c1ccc(F)cc1)c1ccc(F)cc1)CC2`: the Potency in assay [1] is 33.5 µM (active); in assay [2] it was 26.6 µM (active); in [7], 0.19 µM (active). The Potency entry in assay [3], in assay [6] and in [8] was “inactive” throughout.

As to `CC(C)(C)CC(C)(C)c1ccccc1O`, the Potency was 61.4 µM (active) in assay [1]; 61.4 µM (active) in [2]; 21.8 µM (active) in assay [3]; 17.9 µM (active) in [5]; 35.8 µM (active) in assay [6]; 63.6 µM (active) in [8]. In addition, the Potency entry in assay [9] was “inactive”.

In the case of `CCCCCCCCCCOCC(O)CN` (stereo unspecified), the Potency was 33.5 µM (active) in [1]; 6.92 µM (active) in [4]; 6.92 µM (active) in [9]; 13.8 µM (active) in assay [5]; 2.88 µM (active) in assay [6]; 23.9 µM (active) in assay [7]. In addition, the Potency entry in assay [3] and in assay [8] was “inactive” throughout.

As to `C=CC(=O)OCCOCC(CC)(COCCOC(=O)C=C)COCCOC(=O)C=C`, the Potency was 8.02 µM (active) in assay [1], 28.4 µM (active) in assay [3], 23.4 µM (active) in assay [9] and 26.3 µM (active) in [5]. Also, the Potency result in assay [7] was “inactive”.

Turning to `C[C@@H]1CC[C@H]2C(C)(C)[C@H]3C[C@@]12CC[C@@]3(C)O`, the Potency result in assay [10], in [2] and in [3] was “inactive” in each case.

Turning to `CC(=O)c1ccccc1N`, the Potency entry in assay [1], in assay [10], in assay [9], in [5], in [7] and in assay [8] was “inactive” throughout.

Consider `COCC(=O)O[C@]1(CCN(C)CCCc2nc3ccccc3[nH]2)CCc2cc(F)ccc2[C@@H]1C(C)C`, for which the Potency is 29.8 µM (active) in assay [1], 29.8 µM (active) in [2] and 1.68 µM (active) in assay [3]. Also, the Potency result in assay [11], in [12], in assay [5] and in [6] was “inactive” throughout.

Consider `O=C1NC2CCCCN2C12CCN(CCCN1c3ccccc3CCc3ccc(Cl)cc31)CC2` (stereo unspecified), for which the Potency in [1] was 26.6 µM (active); in [2], 29.8 µM (active); in [4], 7.76 µM (active); in [7], 0.756 µM (active). Moreover, the Potency result in assay [3], in assay [5] and in [6] was “inactive” in each case.

`NC(=O)c1nc(-c2cccc(-c3cc(F)ccc3OCC(F)(F)C(F)(F)F)c2)n[nH]1`: the Potency in [1] was 54.5 µM (active); in assay [2] it was 61.1 µM (active); in [3], 61.1 µM (active); in assay [4], 79.6 µM (active); in [9], 28.3 µM (active); in assay [5], 28.3 µM (active). Besides, the Potency in assay [7] is 43.6 µM (active).

`CC(C)=CC1CC(C)CCO1` (stereo unspecified): the Potency result in [10], in [2], in assay [3], in [4], in [9] and in assay [5] was “inactive” throughout. The Potency entry in assay [6], in assay [7] and in assay [8] was “inactive” throughout.
